Test results taken from publication PMC7862700, “An all-to-all approach to the identification of sequence-specific readers for epigenetic DNA modifications on cytosine”.

Tests used:
Experiment in all cases: DAPPL (digital affinity profiling via proximity ligation, sequencing); 10 mM Tris-HCl pH 7.5, 50 mM NaCl, 1 mM DTT, 4% glycerol, room temperature, 30 min; GST-TFs on glutathione beads, 16-mer random dsDNA library, 0.1% formaldehyde crosslink after washing; high values mean tight binding
Settings in all cases: protein: recombinant; tags: N-terminal GST; dsDNA, one strand shown
[1] = biological target: T1, GABPA (Homo sapiens, UniProt Q06546 1-454)
T1 sequence: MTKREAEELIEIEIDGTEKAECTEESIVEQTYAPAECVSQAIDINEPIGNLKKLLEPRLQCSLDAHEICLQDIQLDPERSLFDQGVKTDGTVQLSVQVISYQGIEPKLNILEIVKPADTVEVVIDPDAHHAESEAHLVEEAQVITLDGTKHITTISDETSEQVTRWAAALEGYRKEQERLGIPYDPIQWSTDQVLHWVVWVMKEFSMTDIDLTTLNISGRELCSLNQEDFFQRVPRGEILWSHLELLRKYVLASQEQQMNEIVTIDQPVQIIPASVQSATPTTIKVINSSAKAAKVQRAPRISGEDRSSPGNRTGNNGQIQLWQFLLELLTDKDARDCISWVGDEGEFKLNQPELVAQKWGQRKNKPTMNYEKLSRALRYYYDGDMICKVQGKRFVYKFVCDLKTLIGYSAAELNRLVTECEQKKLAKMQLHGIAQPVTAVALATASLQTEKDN
Method in brief: (§1)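 A tag-only sample was pooled with DNA-barcoded human transcription factors that had been expressed in yeast as GST fusions and captured on glutathione beads. The pools were incubated for 30 min at room temperature with 200 nmole of a random double-stranded 16-mer DNA library in Tris/NaCl/DTT/glycerol buffer, then washed, crosslinked with 0.1% formaldehyde, proximity-ligated (BsaI/T4 ligase, 1 h, 37 °C), PCR-amplified and sequenced on an Illumina NextSeq500. Binding signal is each hexamer's read frequency for a factor divided by its frequency for the tag-only sample.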

[2] = biological target: ELF1 (Homo sapiens, UniProt P32519 1-619)
Method in brief: as §1

[3] = biological target: T2, EHF (Homo sapiens, UniProt Q9NZC4 1-300)
T2 sequence: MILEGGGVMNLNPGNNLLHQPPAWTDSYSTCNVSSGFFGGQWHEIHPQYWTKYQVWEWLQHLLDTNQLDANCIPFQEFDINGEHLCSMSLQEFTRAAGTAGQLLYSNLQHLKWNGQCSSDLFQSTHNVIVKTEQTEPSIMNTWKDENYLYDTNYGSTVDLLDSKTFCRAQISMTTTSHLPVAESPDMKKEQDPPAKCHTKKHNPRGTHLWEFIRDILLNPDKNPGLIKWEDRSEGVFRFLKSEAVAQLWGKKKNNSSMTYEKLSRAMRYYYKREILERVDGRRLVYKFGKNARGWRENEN
Method in brief: as §1

[4] = biological target: SPIB (Homo sapiens, UniProt Q01892 1-262)
Method in brief: as §1

[5] = biological target: T3, FEV (Homo sapiens, UniProt Q99581 1-238)
T3 sequence: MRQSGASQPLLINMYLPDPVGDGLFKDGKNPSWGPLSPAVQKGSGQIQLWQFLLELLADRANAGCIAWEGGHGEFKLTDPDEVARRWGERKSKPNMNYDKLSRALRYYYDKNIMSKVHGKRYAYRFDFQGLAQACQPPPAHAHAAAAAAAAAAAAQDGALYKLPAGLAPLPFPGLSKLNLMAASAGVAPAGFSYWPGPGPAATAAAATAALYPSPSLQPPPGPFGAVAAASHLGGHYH
Method in brief: as §1

[6] = biological target: ETV5 (Homo sapiens, UniProt P41161 1-510)
Method in brief: as §1

[7] = biological target: ELF4 (Homo sapiens, UniProt Q99607 1-663)
Method in brief: as §1

[8] = biological target: T4, ELK4 (Homo sapiens, UniProt P28324-2 1-405)
T4 sequence: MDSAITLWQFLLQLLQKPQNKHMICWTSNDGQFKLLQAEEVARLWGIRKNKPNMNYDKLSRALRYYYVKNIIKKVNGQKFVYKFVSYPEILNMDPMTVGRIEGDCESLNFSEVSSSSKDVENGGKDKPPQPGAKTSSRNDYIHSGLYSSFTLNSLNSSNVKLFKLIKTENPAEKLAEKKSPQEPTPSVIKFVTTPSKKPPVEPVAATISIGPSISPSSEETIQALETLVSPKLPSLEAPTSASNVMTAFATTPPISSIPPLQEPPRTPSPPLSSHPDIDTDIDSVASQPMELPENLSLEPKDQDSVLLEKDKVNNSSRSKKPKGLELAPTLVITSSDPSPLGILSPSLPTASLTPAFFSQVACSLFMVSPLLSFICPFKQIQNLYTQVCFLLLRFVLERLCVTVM
Method in brief: as §1

[9] = biological target: T5, ETV2 (Homo sapiens, UniProt O00321 1-342)
T5 sequence: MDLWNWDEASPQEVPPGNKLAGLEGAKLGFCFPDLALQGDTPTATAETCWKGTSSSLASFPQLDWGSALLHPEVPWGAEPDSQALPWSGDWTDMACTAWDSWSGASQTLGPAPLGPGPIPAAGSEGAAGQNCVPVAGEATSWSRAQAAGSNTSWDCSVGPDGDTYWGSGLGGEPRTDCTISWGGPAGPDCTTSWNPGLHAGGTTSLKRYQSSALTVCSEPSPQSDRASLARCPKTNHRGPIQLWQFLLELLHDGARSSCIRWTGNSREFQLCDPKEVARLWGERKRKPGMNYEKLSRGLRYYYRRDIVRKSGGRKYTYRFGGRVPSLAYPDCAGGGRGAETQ
Method in brief: as §1

[10] = biological target: ETV1 (Homo sapiens, UniProt P50549 1-477)
Method in brief: as §1

[11] = biological target: T6, ERF (Homo sapiens, UniProt P50548 1-548)
T6 sequence: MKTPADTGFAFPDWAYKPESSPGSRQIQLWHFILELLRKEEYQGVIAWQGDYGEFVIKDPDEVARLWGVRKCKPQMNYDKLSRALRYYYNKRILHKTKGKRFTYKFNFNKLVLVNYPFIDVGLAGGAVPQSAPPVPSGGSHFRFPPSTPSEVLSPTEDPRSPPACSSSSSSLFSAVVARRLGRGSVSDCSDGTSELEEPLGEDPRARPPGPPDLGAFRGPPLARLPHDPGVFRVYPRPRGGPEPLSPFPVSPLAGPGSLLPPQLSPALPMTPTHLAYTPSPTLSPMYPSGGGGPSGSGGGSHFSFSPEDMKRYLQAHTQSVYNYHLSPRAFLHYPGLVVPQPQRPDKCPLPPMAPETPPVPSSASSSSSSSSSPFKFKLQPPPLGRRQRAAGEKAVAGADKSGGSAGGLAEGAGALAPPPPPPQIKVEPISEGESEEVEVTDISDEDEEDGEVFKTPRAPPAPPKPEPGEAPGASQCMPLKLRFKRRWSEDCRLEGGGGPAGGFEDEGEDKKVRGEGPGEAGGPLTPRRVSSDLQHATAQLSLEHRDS
Method in brief: as §1

[12] = biological target: T7, ETS2 (Homo sapiens, UniProt P15036 1-469)
T7 sequence: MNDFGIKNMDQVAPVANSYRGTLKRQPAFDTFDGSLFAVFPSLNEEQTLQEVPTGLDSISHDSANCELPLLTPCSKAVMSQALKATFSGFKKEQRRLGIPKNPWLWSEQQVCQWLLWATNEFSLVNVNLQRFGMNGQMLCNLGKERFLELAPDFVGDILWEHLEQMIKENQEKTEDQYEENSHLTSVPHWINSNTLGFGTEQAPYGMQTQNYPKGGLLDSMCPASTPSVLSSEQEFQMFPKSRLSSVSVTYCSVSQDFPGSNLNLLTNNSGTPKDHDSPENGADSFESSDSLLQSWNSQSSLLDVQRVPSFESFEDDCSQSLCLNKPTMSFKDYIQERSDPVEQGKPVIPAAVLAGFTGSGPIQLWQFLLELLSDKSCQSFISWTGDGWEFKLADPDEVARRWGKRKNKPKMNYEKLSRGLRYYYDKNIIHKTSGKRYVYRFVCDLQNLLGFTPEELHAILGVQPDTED
Method in brief: as §1

[13] = biological target: T8, SPDEF (Homo sapiens, UniProt O95238 1-335)
T8 sequence: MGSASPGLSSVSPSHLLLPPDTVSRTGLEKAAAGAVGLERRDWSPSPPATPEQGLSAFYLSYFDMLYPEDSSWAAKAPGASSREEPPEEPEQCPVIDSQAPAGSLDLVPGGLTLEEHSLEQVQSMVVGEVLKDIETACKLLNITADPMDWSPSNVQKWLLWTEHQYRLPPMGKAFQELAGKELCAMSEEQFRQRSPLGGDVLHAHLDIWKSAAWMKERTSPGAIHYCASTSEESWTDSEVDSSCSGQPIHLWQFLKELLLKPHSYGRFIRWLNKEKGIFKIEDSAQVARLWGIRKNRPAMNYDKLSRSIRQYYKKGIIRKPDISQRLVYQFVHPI
Method in brief: as §1

[14] = biological target: T9, ETV7 (Homo sapiens, UniProt Q9Y603 1-341)
T9 sequence: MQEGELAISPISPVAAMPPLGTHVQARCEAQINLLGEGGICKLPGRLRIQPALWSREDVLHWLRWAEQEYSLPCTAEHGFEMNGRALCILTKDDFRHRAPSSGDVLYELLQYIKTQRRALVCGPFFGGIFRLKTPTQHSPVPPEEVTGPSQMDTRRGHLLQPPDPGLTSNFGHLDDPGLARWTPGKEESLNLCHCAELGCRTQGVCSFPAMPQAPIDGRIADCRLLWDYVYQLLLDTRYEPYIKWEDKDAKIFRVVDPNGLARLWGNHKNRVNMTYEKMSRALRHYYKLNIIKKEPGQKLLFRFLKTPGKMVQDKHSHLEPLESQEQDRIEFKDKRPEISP
Method in brief: as §1

[15] = biological target: T10, ETV3 (Homo sapiens, UniProt P41162-2 1-143)
T10 sequence: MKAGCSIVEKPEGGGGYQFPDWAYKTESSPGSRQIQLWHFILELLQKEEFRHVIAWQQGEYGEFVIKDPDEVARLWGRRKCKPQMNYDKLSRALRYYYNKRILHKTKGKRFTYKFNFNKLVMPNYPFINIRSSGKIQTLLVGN
Method in brief: as §1

[16] = biological target: ETV6 (Homo sapiens, UniProt P41212 1-452)
Method in brief: as §1

Sequence of ETV1 (P50549 whole entry): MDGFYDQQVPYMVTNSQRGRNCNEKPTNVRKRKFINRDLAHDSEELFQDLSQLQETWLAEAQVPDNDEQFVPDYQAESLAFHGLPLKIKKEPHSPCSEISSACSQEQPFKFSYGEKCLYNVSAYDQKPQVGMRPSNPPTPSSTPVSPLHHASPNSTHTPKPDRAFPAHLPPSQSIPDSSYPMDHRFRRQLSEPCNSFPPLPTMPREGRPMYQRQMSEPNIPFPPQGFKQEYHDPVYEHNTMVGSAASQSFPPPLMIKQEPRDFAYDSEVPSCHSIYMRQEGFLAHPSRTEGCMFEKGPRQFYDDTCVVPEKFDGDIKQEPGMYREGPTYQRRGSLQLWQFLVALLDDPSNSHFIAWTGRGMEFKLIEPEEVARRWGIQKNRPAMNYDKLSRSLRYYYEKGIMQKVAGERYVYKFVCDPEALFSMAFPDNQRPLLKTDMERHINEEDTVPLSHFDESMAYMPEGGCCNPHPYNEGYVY
Sequence of ELF4 (Q99607 whole entry): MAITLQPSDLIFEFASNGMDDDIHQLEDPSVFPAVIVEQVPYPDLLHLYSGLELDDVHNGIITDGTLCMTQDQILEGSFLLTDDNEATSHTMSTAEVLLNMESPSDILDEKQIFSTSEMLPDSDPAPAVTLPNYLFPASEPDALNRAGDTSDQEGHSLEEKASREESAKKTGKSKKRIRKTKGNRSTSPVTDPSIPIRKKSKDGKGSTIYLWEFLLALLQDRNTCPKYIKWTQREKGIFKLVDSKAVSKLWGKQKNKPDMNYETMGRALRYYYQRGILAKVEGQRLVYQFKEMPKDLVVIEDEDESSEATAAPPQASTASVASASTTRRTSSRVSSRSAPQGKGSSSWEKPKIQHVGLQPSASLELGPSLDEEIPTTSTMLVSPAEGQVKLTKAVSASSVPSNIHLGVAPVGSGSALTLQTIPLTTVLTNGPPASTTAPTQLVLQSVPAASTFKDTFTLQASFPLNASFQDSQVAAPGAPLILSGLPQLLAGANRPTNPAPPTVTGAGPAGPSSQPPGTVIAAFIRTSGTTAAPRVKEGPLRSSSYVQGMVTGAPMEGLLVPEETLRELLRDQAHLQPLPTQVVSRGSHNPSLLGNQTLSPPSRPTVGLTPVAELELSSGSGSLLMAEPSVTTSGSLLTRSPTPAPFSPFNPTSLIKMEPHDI
Sequence of ETV6 (P41212 whole entry): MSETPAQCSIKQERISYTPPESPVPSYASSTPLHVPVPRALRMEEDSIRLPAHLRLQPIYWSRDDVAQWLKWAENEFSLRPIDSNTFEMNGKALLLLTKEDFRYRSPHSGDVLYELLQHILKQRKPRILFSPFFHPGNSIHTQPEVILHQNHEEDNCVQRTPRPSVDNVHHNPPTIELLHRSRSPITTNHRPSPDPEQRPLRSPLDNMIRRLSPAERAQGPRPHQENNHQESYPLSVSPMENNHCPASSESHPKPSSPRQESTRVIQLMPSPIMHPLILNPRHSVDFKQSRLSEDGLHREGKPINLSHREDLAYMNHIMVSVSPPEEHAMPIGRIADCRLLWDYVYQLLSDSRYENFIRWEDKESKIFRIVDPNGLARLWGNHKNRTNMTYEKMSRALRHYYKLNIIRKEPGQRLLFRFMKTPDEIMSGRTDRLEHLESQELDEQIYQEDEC
Sequence of ETV5 (P41161 whole entry): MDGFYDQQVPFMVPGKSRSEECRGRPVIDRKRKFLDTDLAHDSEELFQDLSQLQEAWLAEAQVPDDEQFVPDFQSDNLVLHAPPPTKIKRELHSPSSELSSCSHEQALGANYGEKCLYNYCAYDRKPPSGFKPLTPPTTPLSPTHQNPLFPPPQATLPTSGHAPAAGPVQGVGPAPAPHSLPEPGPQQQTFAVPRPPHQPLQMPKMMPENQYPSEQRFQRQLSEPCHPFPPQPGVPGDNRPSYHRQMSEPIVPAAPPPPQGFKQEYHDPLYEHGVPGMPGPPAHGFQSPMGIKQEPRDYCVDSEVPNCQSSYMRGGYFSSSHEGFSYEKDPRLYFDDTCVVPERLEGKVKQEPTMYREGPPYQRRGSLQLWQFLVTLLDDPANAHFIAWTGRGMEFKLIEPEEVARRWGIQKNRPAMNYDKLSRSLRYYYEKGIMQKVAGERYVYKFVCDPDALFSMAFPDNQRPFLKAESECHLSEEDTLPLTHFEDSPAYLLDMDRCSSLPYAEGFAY
Sequence of ELF1 (P32519 whole entry): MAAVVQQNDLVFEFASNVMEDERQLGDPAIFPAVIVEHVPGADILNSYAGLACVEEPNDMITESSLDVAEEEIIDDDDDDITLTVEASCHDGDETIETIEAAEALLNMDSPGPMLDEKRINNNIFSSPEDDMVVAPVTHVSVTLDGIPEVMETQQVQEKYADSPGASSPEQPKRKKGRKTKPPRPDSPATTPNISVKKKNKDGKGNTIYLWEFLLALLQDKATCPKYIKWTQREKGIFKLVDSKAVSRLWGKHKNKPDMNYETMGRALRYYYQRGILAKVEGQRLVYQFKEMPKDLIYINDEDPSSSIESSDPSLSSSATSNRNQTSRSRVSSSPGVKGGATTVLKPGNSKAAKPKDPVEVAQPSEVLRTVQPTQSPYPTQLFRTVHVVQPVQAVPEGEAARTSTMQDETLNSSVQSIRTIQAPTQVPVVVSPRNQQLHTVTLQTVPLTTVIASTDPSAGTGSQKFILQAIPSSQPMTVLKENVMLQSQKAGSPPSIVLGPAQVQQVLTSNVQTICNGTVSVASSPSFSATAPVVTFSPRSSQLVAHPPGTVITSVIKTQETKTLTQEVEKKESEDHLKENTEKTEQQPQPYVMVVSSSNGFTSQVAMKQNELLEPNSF
Sequence of SPIB (Q01892 whole entry): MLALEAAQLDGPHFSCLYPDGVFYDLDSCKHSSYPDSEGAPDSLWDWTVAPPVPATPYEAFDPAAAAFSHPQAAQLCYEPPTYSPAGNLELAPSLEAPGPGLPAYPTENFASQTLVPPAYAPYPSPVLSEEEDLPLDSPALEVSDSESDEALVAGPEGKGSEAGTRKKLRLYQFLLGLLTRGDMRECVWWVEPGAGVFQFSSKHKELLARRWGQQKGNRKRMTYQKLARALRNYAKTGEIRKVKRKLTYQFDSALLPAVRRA

GTAACC
binding signal [1]: 1.01 fold enrichment (6-mer frequency, TF over GST control)
binding signal [2]: 1.05 fold enrichment (6-mer frequency, TF over GST control)
binding signal [3]: 1.11 fold enrichment (6-mer frequency, TF over GST control)
binding signal [4]: 1.1 fold enrichment (6-mer frequency, TF over GST control)
binding signal [5]: 1.04 fold enrichment (6-mer frequency, TF over GST control)
binding signal [6]: 1.05 fold enrichment (6-mer frequency, TF over GST control)
binding signal [7]: 1.05 fold enrichment (6-mer frequency, TF over GST control)
binding signal [8]: 1.02 fold enrichment (6-mer frequency, TF over GST control)
binding signal [9]: 1.06 fold enrichment (6-mer frequency, TF over GST control)
binding signal [10]: 1.09 fold enrichment (6-mer frequency, TF over GST control)
binding signal [11]: 1.11 fold enrichment (6-mer frequency, TF over GST control)
binding signal [12]: 1.1 fold enrichment (6-mer frequency, TF over GST control)
binding signal [13]: 1.03 fold enrichment (6-mer frequency, TF over GST control)
binding signal [14]: 1.07 fold enrichment (6-mer frequency, TF over GST control)
binding signal [15]: 1.13 fold enrichment (6-mer frequency, TF over GST control)
binding signal [16]: 1.07 fold enrichment (6-mer frequency, TF over GST control)
